Source: PubChem BioAssay
ABCB6 inh 2 = inhibitors of human ABC transporter ABCB6. fluorescence ratio to DMSO, % at 10 µM. AID 602162. Q9NP58. K562-ABCB6 porphyrin accumulation, flow cytometry, 1 h; stronger effect = lower value. actives 0.19% (n = 360,000);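 active = fluorescence ratio to DMSO below 75%, the collection mean minus 3 SD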;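 also: signal is porphyrin accumulated inside mitochondria; 100% equals median channel fluorescence of DMSO control wells; lower ratio means ABCB6 inhibition with less porphyrin fluorescence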
beta cell repl = inducers of beta-cell replication in MIN6 cells; MIN6 cells proliferation, ATPlite luminescence, 48 h; cells starved in 0.2% serum; 100% = growth in 10% serum; proliferation, % at 10 µM; actives 0.29% (n = 330,000); AID 2380;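 active = compounds whose signal lies at least 3.5 SD above the mean of all wells on their plate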;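 also: 0% = DMSO-treated cells in low-serum medium and 100% = 10% serum control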
H9c2 protect = protects H9c2 cardiomyocytes from peroxide injury; protection from H2O2 cell death, % at 20 µM; actives 0.63% (n = 360,000); H2O2 injury protection, ATPLite, 2 h;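 active = compounds giving at least 50% protection of heart cells from peroxide-induced death in the single-dose screen, raw or plate-pattern-corrected value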;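 also: 0% = DMSO wells with peroxide and 100% = DMSO wells without peroxide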
iPSC survival up = hiPSC single-cell survival enhancement | ATPlite luminescence; 100% = ROCK inhibitor wells, 0% = DMSO | survival enhancement, % at 20 µM | actives 0.044% (n = 360,000) | AID 602274; in the data active = survival enhancement above about 18%;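 also: cells exposed to compounds for 16 hours before the ATP read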
Myeloid diff MLP = compounds promoting myeloid differentiation | calls only at 10 µM | ER-HoxA9 myeloid progenitors, lysozyme-GFP differentiation, flow cytometry | actives 1% (n = 360,000);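 active = normalized GFP-positive differentiation at or above the plate's own cutoff, the solvent-only control mean plus 3 SD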;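 also: cells exposed to compound for four days before flow analysis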
* marks the source's active call; other numbers are inactive results. In the library only some 2.2% were active in any assay of this set; here they are far more common.

For C=CCn1c(Cc2ccc(OCC)cc2)nnc1SCC(N)=O the results were ABCB6 inh 2 102, beta cell repl 3, H9c2 protect 4, iPSC survival up -1 and Myeloid diff MLP active.
O=C(C1CCN(c2nnnn2-c2ccccc2)CC1)N1CCN(c2ccccc2)CC1 was read as ABCB6 inh 2 99, beta cell repl -1, H9c2 protect -1, iPSC survival up -3 and Myeloid diff MLP inactive.
`O=c1ccc2c(-c3ccccc3)c3ccc(O)cc3oc-2c1` gave ABCB6 inh 2 279, beta cell repl -6, H9c2 protect 16, iPSC survival up -1 and Myeloid diff MLP active.
`Cc1ccc(NS(=O)(=O)c2cc([N+](=O)[O-])ccc2N/N=C/c2sc(N3CCOCC3)nc2-c2ccccc2)c(C)c1` gave ABCB6 inh 2 inactive, beta cell repl -6, H9c2 protect 6, iPSC survival up 0 and Myeloid diff MLP active.
Screening CC1(C(=O)NS(=O)(=O)c2ccc(Cl)cc2)CCN1C(=O)CCc1cccs1 (centres undefined) returned ABCB6 inh 2 89, H9c2 protect -3, iPSC survival up -1 and Myeloid diff MLP inactive.
COc1ccc(S(=O)(=O)N2CCCCCC2)cc1NC(=O)CN(C)Cc1ccc2c(c1)OCO2 was read as ABCB6 inh 2 96, beta cell repl -4, H9c2 protect -6, iPSC survival up 0 and Myeloid diff MLP active.
For N#CC1=C(N)Oc2c(ccc3cccnc23)C1c1ccccc1 (centres undefined) the results were ABCB6 inh 2 100, beta cell repl -8, H9c2 protect 58*, iPSC survival up 1 and Myeloid diff MLP inconclusive.
For Cn1c(=O)c2c(ncn2CC(=O)N2CCN(c3ccccc3F)CC2)n(C)c1=O the results were ABCB6 inh 2 97, beta cell repl -2, H9c2 protect 6, iPSC survival up -1 and Myeloid diff MLP inactive.
Screening CC(=O)c1cc(C(=O)N2CCc3c([nH]c4ccccc34)C2C2CCCCC2)[nH]n1 (centres undefined) returned ABCB6 inh 2 153, beta cell repl -5, H9c2 protect -12, iPSC survival up 4 and Myeloid diff MLP active.
`C[C@@H]1CN([C@H](C)CO)S(=O)(=O)c2ccc(C#Cc3ccccc3F)cc2O[C@H]1CN(C)C(=O)c1ccc2c(c1)OCO2` gave ABCB6 inh 2 99, H9c2 protect 106*, iPSC survival up -2 and Myeloid diff MLP inactive.
For COc1cc(-c2csc(C)n2)ccc1O the results were ABCB6 inh 2 87, beta cell repl 0, H9c2 protect -1, iPSC survival up 2 and Myeloid diff MLP inactive.
For Cc1csc(NC(=O)CCC(=O)c2cccs2)n1 the results were ABCB6 inh 2 104, beta cell repl 4, H9c2 protect 3, iPSC survival up -1 and Myeloid diff MLP inactive.
For CC(=O)OCc1nc2sc(C)c(C)c2c(=O)[nH]1 the results were ABCB6 inh 2 95, beta cell repl -1, H9c2 protect 51*, iPSC survival up -2 and Myeloid diff MLP inactive.
For COc1cccc(NC(=O)CN(C)C(=O)c2cc(-c3ccc(F)cc3)nc3ccccc23)c1 the results were ABCB6 inh 2 96, beta cell repl -3, H9c2 protect 21, iPSC survival up 0 and Myeloid diff MLP inactive.
`CCOc1ccc(N(CC(=O)NCCOc2ccc(C)cc2)S(=O)(=O)c2ccccc2)cc1` gave ABCB6 inh 2 94, beta cell repl -2, H9c2 protect -5, iPSC survival up 0 and Myeloid diff MLP inactive.
COc1cc(C(=O)N/N=C(\C)c2ccccn2)cc(OC)c1OC was read as ABCB6 inh 2 106, beta cell repl -4, H9c2 protect 58* and iPSC survival up 0.
COc1ccc(C(=O)COC(=O)CCC(=O)Nc2ccc(C(C)=O)cc2)cc1 was read as ABCB6 inh 2 98, beta cell repl -1, H9c2 protect 4, iPSC survival up 0 and Myeloid diff MLP inactive.
CCCCOc1ccc(S(=O)(=O)Nc2cc(OC)ccc2OC)cc1 was read as ABCB6 inh 2 94, beta cell repl -5, H9c2 protect -19, iPSC survival up -1 and Myeloid diff MLP inactive.
`COc1ccc(C)cc1Nc1n[n+](-c2ccccc2)c(-c2ccc(NC(C)=O)cc2)s1` gave ABCB6 inh 2 102, beta cell repl -6, H9c2 protect -9, iPSC survival up -2 and Myeloid diff MLP inactive.
Screening CC(C)NC(=O)C1(C)CSCC(=O)N1Cc1cccs1 (centres undefined) returned Myeloid diff MLP inactive.
